Common to all, as to conditions: mRNA level, 48 h; actives raise or lower the signal
Read-out in one test: CYP2C8 (gene 1558)
In words: LTEA_HepaRG_CYP2C8: Life Technologies and Expression Analysis (LTEA) Assay for CYP2C8 using HepaRG (AID 2283483). Put shortly:
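This is a transcriptional endpoint in HepaRG cultures: 48 h exposure, highest concentration 100 uM. CYP2C8 mRNA is quantified by TaqMan qRT-PCR.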

Read-out in a further test: CYP2C9 (gene 1559)
Put plainly: LTEA_HepaRG_CYP2C9: Life Technologies and Expression Analysis (LTEA) Assay for CYP2C9 using HepaRG (AID 2283484). Put shortly: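 Eight-point concentration-response (highest 100 uM, half-log dilutions) in HepaRG cells for 48 h; CYP2C9 expression by qRT-PCR normalized to ACTB, GAPDH, POLR2A. Bidirectional fit, DMSO baseline.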

Read-out in another test: CYP2E1 (gene 1571)
Put plainly: LTEA_HepaRG_CYP2E1: Life Technologies and Expression Analysis (LTEA) Assay for CYP2E1 using HepaRG (AID 2283485). In a few lines: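 CYP2E1 transcript measured by Fluidigm qRT-PCR against three housekeeping genes in human HepaRG cells treated 48 h (top 100 uM, half-log steps, 0.5% DMSO vehicle). Gain or loss fitted relative to DMSO baseline.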

Read-out in a further test: CYP4A11 (gene 1579)
Put plainly: LTEA_HepaRG_CYP4A11: Life Technologies and Expression Analysis (LTEA) Assay for CYP4A11 using HepaRG (AID 2283486). Put shortly: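 HepaRG, 48 h chem exposure, 8 conc (100 uM top, half-log), 0.5% DMSO vehicle; qRT-PCR readout, housekeeping-gene normalized; bidirectional curve fit vs DMSO baseline.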

Read-out in test [1]: Cytochrome P450 3A4 (Homo sapiens) (UniProt P08684)
Put plainly: LTEA_HepaRG_CYP3A4: Life Technologies and Expression Analysis (LTEA) Assay for CYP3A4 using HepaRG (AID 2283487). In a few lines:
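Differentiated HepaRG cells in serum-free induction medium exposed in duplicate for 48 h to 8 half-log concentrations up to 100 uM in 0.5% DMSO. CYP3A4 mRNA measured by qRT-PCR normalized to ACTB, GAPDH and POLR2A; bidirectional fit versus DMSO.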

Read-out in test [2]: DNA damage-inducible transcript 3 (DDIT3), DDIT3 (gene 1649)
Put plainly: LTEA_HepaRG_DDIT3: Life Technologies and Expression Analysis (LTEA) Assay for DNA damage-inducible transcript 3 (DDIT3) using HepaRG (AID 2283488). Put shortly: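 DDIT3 transcript was quantified by qRT-PCR with ACTB/GAPDH/POLR2A normalization after 48 h chemical treatment of differentiated HepaRG cells in 0.5% DMSO. Dosing was eight-point, half-log, top 100 uM, duplicate wells. Curves fitted bidirectionally versus DMSO.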

Read-out in test [3]: Pro-epidermal growth factor (Homo sapiens) (UniProt P01133)
In words: LTEA_HepaRG_EGF: Life Technologies and Expression Analysis (LTEA) Assay for Epidermal growth factor (EGF) using HepaRG (AID 2283489). Put shortly:
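HepaRG, 48 h dosing, 100 uM top, half-log x8, 0.5% DMSO. Readout: TaqMan qRT-PCR (Fluidigm array), housekeeping-normalized. Gain or loss of signal fit vs DMSO.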

Read-out in test [4]: Early growth response protein 1 (EGR1) transcription factor, EGR1 (gene 1958)
In words: LTEA_HepaRG_EGR1: Life Technologies and Expression Analysis (LTEA) Assay for Early growth response protein 1 (EGR1) transcription factor using HepaRG (AID 2283490). Put shortly:
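EGR1 expression change in human HepaRG after 48 h chemical exposure, assessed by housekeeping-normalized qRT-PCR; concentration-response up to 100 uM, fitted in both directions against DMSO controls.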

Read-out in test [5]: Ezrin (EZR), EZR (gene 7430)
Put plainly: LTEA_HepaRG_EZR: Life Technologies and Expression Analysis (LTEA) Assay for Ezrin (EZR) using HepaRG (AID 2283491). In a few lines: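 Differentiated human HepaRG cells, 48 h after plating, were exposed in serum-free induction medium for 48 hours to eight half-log concentrations up to 100 uM in 0.5% DMSO. EZR mRNA was measured by TaqMan qRT-PCR, normalized to ACTB, GAPDH and POLR2A, and fitted bidirectionally against DMSO.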

Read-out in test [6]: Cytochrome P450 3A7 (Homo sapiens) (UniProt P24462)
In words: LTEA_HepaRG_CYP3A7: Life Technologies and Expression Analysis (LTEA) Assay for CYP3A7 using HepaRG (AID 2283492). In a few lines:
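Human HepaRG liver cells, 48 h post-plating, switched to serum-free induction medium and exposed in duplicate for 48 h. Dosing: 100 uM top, half-log dilutions, 8 points, 0.5% DMSO vehicle. Read-out: CYP3A7 mRNA, gain or loss fitted against DMSO baseline.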

Outcome and AC50 data for 15 compounds are collected here from PubChem BioAssay (EPA / NIEHS).

Molecules are shown by their SMILES. The source made the active and inactive calls. The calls were made as follows: active = hit-call score of the fitted dose curve at least 0.9, where 1 is the maximum; inactive = score below 0.9.

Usually AC50 stands for the concentration giving half of the maximal activity seen.

Sequence of Cytochrome P450 3A4 (Homo sapiens) (P08684 whole entry, looked up): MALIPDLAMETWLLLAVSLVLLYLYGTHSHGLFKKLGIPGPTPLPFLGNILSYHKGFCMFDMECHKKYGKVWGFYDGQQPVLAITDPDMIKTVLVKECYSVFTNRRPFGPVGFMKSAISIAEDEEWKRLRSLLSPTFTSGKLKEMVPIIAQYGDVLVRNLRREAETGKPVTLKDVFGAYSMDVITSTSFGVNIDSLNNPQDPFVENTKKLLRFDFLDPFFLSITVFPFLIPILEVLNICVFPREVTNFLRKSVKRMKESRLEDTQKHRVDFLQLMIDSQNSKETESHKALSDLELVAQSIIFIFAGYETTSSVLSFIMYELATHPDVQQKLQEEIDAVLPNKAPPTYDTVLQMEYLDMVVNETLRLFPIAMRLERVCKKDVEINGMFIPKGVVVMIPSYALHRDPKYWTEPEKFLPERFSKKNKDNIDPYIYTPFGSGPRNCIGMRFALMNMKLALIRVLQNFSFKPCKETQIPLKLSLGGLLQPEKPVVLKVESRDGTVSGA
Sequence of Cytochrome P450 3A7 (Homo sapiens) (P24462 whole entry, looked up): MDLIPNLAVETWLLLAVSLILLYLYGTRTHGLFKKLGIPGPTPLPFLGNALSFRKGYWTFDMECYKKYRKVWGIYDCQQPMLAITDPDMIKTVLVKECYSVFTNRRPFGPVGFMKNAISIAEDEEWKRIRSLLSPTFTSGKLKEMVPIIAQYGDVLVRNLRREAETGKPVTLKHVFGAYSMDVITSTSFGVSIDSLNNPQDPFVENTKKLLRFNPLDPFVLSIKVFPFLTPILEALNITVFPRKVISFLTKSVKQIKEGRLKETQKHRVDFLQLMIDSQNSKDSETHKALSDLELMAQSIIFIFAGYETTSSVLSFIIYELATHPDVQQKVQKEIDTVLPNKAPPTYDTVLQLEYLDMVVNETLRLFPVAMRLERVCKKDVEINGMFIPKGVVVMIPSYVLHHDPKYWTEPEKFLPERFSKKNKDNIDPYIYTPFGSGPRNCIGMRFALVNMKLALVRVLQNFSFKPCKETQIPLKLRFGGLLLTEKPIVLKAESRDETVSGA

Turning to `CCc1cc(SCc2sc(-c3ccc(C(F)(F)F)cc3)nc2CN2CCN(c3ccc(OC)cc3)CC2)ccc1OCC(=O)O`, the call (in the test with CYP2C8 (gene 1558); in test [3]) was inactive. For the same compound, the half-maximal activity concentration (AC50) in the test with CYP2C9 (gene 1559) was 76.6 µM (active); with CYP2E1 (gene 1571), 75.4 µM (active); in the test with CYP4A11 (gene 1579), 74.7 µM (active); in [1], 7.66 µM (active); in test [2], 3.85 µM (active); in test [4], 51.9 µM (active). The half-maximal activity concentration (AC50) in test [5] is 94.3 µM (active); in [6] it was 8.73 µM (active).

Regarding `CN(C)c1ccc(N=NS(=O)(=O)O)cc1`, the results for the AC50 in the test with CYP2C8 (gene 1558) and with CYP2E1 (gene 1571) were 2.62 µM (active) and 22 µM (active), respectively. Besides, the result (in the test with CYP2C9 (gene 1559); in the test with CYP4A11 (gene 1579); in test [1]; in [2]; in test [3]; in [5]) was inactive. In test [6], the call was inactive.

As for `CC(=O)c1ccc2c(c1)[C@H](NC(=O)c1ccc(F)cc1)[C@@H](O)C(C)(C)O2`, the compound was called inactive (in the test with CYP2C8 (gene 1558); in the test with CYP2C9 (gene 1559); with CYP2E1 (gene 1571); with CYP4A11 (gene 1579); in [2]; in test [3]). Further, the result in test [4] and in test [5] was inactive. Further, the AC50 in test [1] was 18 µM (active); in test [6] it was 34.2 µM (active).

As for `CC(=O)OCCC(C)C`, the outcome (in the test with CYP2C8 (gene 1558); with CYP2C9 (gene 1559); in the test with CYP2E1 (gene 1571); in the test with CYP4A11 (gene 1579); in test [1]; in test [2]) was inactive. Besides, the compound was classed as inactive in test [3], in test [4], in test [5] and in [6].

With `CCOC(=O)c1ccc(C2CCC(NC[C@H](O)COc3ccc(O)c(NS(C)(=O)=O)c3)CC2)cc1` (stereo not given in full), the compound was classed as inactive (with CYP2C8 (gene 1558); with CYP2C9 (gene 1559); with CYP2E1 (gene 1571); with CYP4A11 (gene 1579); in test [1]; in test [2]). Moreover, the compound was classed as inactive in [3], in test [4], in test [5] and in test [6].

On to `CNCc1ccc(NC(=O)c2c[nH]c3c2C(=O)CCC3)cc1`, for which the compound was classed as inactive (with CYP2C8 (gene 1558); in the test with CYP2C9 (gene 1559); with CYP2E1 (gene 1571); with CYP4A11 (gene 1579); in test [1]; in test [2]). In addition, the compound was classed as inactive in test [3], in [5] and in test [6].

For the compound `C=CC(=C)CCC=C(C)C`, the compound was classed as inactive (with CYP2C8 (gene 1558); in the test with CYP2C9 (gene 1559); in the test with CYP2E1 (gene 1571); in the test with CYP4A11 (gene 1579); in [1]; in test [2]). The outcome in test [3], in test [4], in test [5] and in test [6] was inactive.

`CC1(C)C(=O)N(Br)C(=O)N1Br`: the result (with CYP2C8 (gene 1558); in the test with CYP2C9 (gene 1559); in the test with CYP2E1 (gene 1571); in the test with CYP4A11 (gene 1579); in [1]; in test [2]) was inactive. Also, the call in test [3], in test [5] and in test [6] was inactive.

For the compound `Cc1ccc(N)cc1O`, the compound was called inactive (with CYP2C8 (gene 1558); in the test with CYP2C9 (gene 1559); with CYP4A11 (gene 1579); in test [1]; in test [2]; in [3]). For the same compound, the compound was called inactive in test [5] and in test [6]. Further, the AC50 with CYP2E1 (gene 1571) is 30.8 µM (active).

As for `CCOc1cccc(-n2cc(C(=O)N3CCN(c4cc(C(=O)O)c5ccccc5c4)CC3)nc2-c2ccc(C)cc2)c1`, the AC50 with CYP2C8 (gene 1558) is 25.6 µM (active); with CYP2C9 (gene 1559), 31.6 µM (active); with CYP2E1 (gene 1571), 14.7 µM (active); with CYP4A11 (gene 1579), 28.9 µM (active); in test [1] it was 31.1 µM (active); in test [2], 12.4 µM (active). For the same compound, the AC50 was 88 µM (active) in [3] and 83.7 µM (active) in [4]. Also, the compound was classed as inactive in test [5] and in test [6].

Regarding `CCNc1ccccc1`, the compound was classed as inactive (with CYP2C8 (gene 1558); in the test with CYP2C9 (gene 1559); with CYP2E1 (gene 1571); with CYP4A11 (gene 1579); in test [1]; in test [2]). The call in [3], in test [4], in [5] and in [6] was inactive.

In the case of `Cn1c(=O)c2c(ncn2C)n(C)c1=O`, the compound was classed as inactive (in the test with CYP2C8 (gene 1558); in the test with CYP2C9 (gene 1559); with CYP2E1 (gene 1571); with CYP4A11 (gene 1579); in [1]; in test [2]). For the same compound, the call in [3], in [4], in test [5] and in test [6] was inactive.

In the case of `CC(C)c1cccc(C(C)C)c1N1C(=O)c2ccc(O)cc2C1=O`, the compound was called inactive (with CYP2C8 (gene 1558); with CYP2C9 (gene 1559); in test [3]; in [5]). The AC50 was 89.7 µM (active) with CYP2E1 (gene 1571); 72 µM (active) with CYP4A11 (gene 1579); 11.6 µM (active) in [1]; 74.9 µM (active) in test [2]; 86.2 µM (active) in [4]; 87.9 µM (active) in test [6].

For the compound `COc1cccc(-c2ccc(/C=C\CN3CCCCCC3)cc2Cl)c1`, the concentration at half-maximal activity (AC50) is 74.1 µM (active) in the test with CYP2C8 (gene 1558); 70.8 µM (active) with CYP2C9 (gene 1559); 61.8 µM (active) in the test with CYP2E1 (gene 1571); 85.4 µM (active) with CYP4A11 (gene 1579); 76.3 µM (active) in test [1]; 79.4 µM (active) in test [2]. Besides, the AC50 was 45.2 µM (active) in test [5] and 81.9 µM (active) in test [6]. For the same compound, in test [3], the compound was classed as inactive.

Turning to `COCCOCCOCCOC`, the compound was classed as inactive (in the test with CYP2C8 (gene 1558); with CYP2C9 (gene 1559); with CYP2E1 (gene 1571); with CYP4A11 (gene 1579); in test [1]; in test [2]). In addition, the call in test [3], in test [4], in test [5] and in test [6] was inactive.
